The record followed here is PMC5540273 (PLoS ONE, 2017).

What all share (conditions): concentration: 1 μM, replicates: in singlicate; n = 1
Assay [1] relates to FGFR1.
Assay [2] has as its system FGFR2.
Assay [3] has as its system FGFR3.
Assay [4] relates to FGFR4.
Assay [5] has as its system FGR.
For assay [6], the system named is FLT1.
Assay [7] has as its system FLT3-autoinhibited.
For assay [8], the system named is FLT3.
In assay [9] the test system is FLT4.
The test system of assay [10] is FRK.
Assay [11] deals with FYN.
For assay [12], the system named is GAK.
The subject of assay [13] is T1, GCN2(Kin.Dom.2,S808G).
T1 construct: gene EIF2AK4

In assay [14] the test system is GRK1.
Assay [15] relates to T2, GRK2.
T2 construct: gene ADRBK1

Assay [16] relates to T3, GRK3.
T3 construct: gene ADRBK2

The subject of assay [17] is GRK4.
Assay [18] has as its system GRK7.
Assay [19] concerns GSK3A.
Assay [20] deals with GSK3B.
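Further: KINOMEscan kinase panel screen.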

Turning to `COc1cccc(NC(=O)NC2CCN(c3ccnc(Nc4cc(OC)c(OC)c(OC)c4)n3)C2)c1` (stereo not shown) [GSK1379763], the “%Inh” value in assay [1] is 0%; in assay [2], 0%; in [3], 8%; in [4] it was 1%; in assay [5] it was 25%; in [6], 24%. Also, the “%Inh” value in [7] was 14%; in assay [8], 62%; in [9], 37%; in assay [10], 0%; in [11], 42%; in [12] it was 31%. Also, the “%Inh” value stood at 4% in assay [13]; 0% in [14]; 0% in assay [15]; 15% in assay [16]; 0% in [17]; 0% in assay [18]. The results for the “%Inh” value in assay [19] and in [20] were 0% and 45%, respectively.

In the case of `O=C(Nc1cccc(-c2nn3ccccc3c2-c2ccnc(Nc3cccc(C(F)(F)F)c3)n2)c1)c1c(F)cccc1F` [GSK292658], the “%Inh” value in assay [1] is listed as 0%; in assay [2], 20%; in assay [3], 9%; in assay [4], 0%; in assay [5] it was 92.5%; in [6], 78%. The “%Inh” value is 5% in [7]; 62% in assay [8]; 36% in [9]; 72% in [10]; 56% in assay [11]; 3% in assay [12]. Besides, the “%Inh” value in [13] stood at 10%; in [14], 3%; in [15], 0%; in assay [16], 0%; in assay [17], 15%; in assay [18], 3%. Also, the “%Inh” value in assay [19] was 5%; in assay [20], 4%.

Take `Cc1cccc(Nc2nc(N[C@H]3CCNC3)ncc2C(N)=O)c1.Cl` [GSK2197149]: the “%Inh” value in assay [1] was found to be 0%; in assay [2], 0%; in assay [3] it was 3%; in assay [4] it was 0%; in assay [5], 82%; in [6], 24%. Further, the “%Inh” value is recorded as 82% in [7]; 80% in assay [8]; 9% in [9]; 15% in [10]; 43% in assay [11]; 86% in assay [12]. The “%Inh” value in assay [13] is 25%; in [14], 0%; in assay [15], 0%; in assay [16], 0%; in [17] it was 78%; in assay [18], 0%. The “%Inh” value in [19] and in [20] was 0% throughout.

`CC(C)c1nc(-c2cccc(NS(=O)(=O)c3c(F)cccc3F)c2F)c(-c2ccnc(Nc3ccc(N4CCOCC4)nc3)n2)s1` [GSK2008607]: the “%Inh” value is recorded as 60% in assay [1]; 82% in assay [2]; 67% in [3]; 48% in [4]; 98.7% in assay [5]; 98.6% in [6]. The “%Inh” value in assay [7] is 0%; in assay [8], 70%; in assay [9] it was 99.9%; in assay [10], 98.8%; in assay [11], 98.2%; in [12] it was 96.1%. For the same molecule, the “%Inh” value turned out to be 100% in assay [13]; 100% in assay [14]; 0% in [15]; 0% in [16]; 0% in assay [17]; 0% in assay [18]. For the same molecule, the “%Inh” value is 53% in [19] and 21% in [20].

On to `Cn1cc(-c2ccc3c(c2)CCN3C(=O)Cc2cccc(Cl)c2)c2c(N)ncnc21` [GSK2606590], for which the “%Inh” value in [1] came to 23%; in assay [2], 0%; in assay [3], 0%; in [4] it was 0%; in assay [5], 35%; in assay [6], 59%. Moreover, the “%Inh” value came to 1% in [7]; 91.8% in assay [8]; 45% in assay [9]; 8% in assay [10]; 27% in assay [11]; 33% in assay [12]. Further, the “%Inh” value was determined as 43% in assay [13]; 5% in assay [14]; 0% in assay [15]; 0% in [16]; 11% in assay [17]; 0% in [18]. The “%Inh” value in assay [19] is 5%; in assay [20], 3%.

`COC(=O)Nc1nc2ccc(Oc3ccc(NC(=O)Nc4cc(C(F)(F)F)ccc4F)cc3)cc2n1C.Cl` [GW692089]: the “%Inh” value is 2% in assay [1]; 0% in assay [2]; 7% in assay [3]; 0% in assay [4]; 28% in assay [5]; 89% in assay [6]. Besides, the “%Inh” value in [7] amounted to 3%; in assay [8], 99%; in [9], 87%; in assay [10] it was 69%; in [11], 0%; in assay [12] it was 0%. Also, the “%Inh” value in [13] is listed as 0%; in [14], 0%; in assay [15], 0%; in assay [16], 49%; in [17] it was 6%; in assay [18], 0%. The “%Inh” value came to 9% in [19] and 0% in assay [20].

For the molecule `CSc1cccc2c(-c3ccncn3)c(-c3ccc(F)cc3)nn12` [GW514786], the “%Inh” value is on record as 0% in [1]; 0% in assay [2]; 4% in [3]; 7% in [4]; 10% in assay [5]; 19% in [6]. The “%Inh” value is given as 0% in assay [7]; 5% in assay [8]; 0% in [9]; 9% in assay [10]; 17% in [11]; 76% in assay [12]. Further, the “%Inh” value was 0% in assay [13]; 6% in [14]; 7% in assay [15]; 35% in [16]; 100% in assay [17]; 0% in [18]. Moreover, the “%Inh” value in [19] was 5%; in assay [20] it was 9%.

For the molecule `Cc1ccc(C)c(NC(=O)NC2CCN(c3ccnc(Nc4ccc(F)cc4)n3)C2)c1` (stereo not shown) [GSK1379720], the “%Inh” value came out at 0% in [1]; 14% in [2]; 2% in [3]; 5% in [4]; 24% in assay [5]; 9% in assay [6]. Besides, the “%Inh” value in [7] is recorded as 0%; in assay [8], 0%; in assay [9] it was 0%; in assay [10], 14%; in [11], 27%; in assay [12], 0%. The “%Inh” value was found to be 0% in [13]; 0% in assay [14]; 0% in assay [15]; 60% in [16]; 7% in assay [17]; 0% in assay [18]. Moreover, the “%Inh” value in [19] and in assay [20] was 0% throughout.
